Bioassay records as filed in PubChem.
The list is not random: actives were taken first. Their share in the collection is about 19%.
IL-1B inflam inh – qHTS for Inhibitors of Inflammasome Signaling: IL-1-beta AlphaLISA Primary Screen; 4.7% of 360,000 active; THP-1 LPS/ATP IL-1B secretion, AlphaLISA, 16 h; active compounds read low; activity change, % at 57.5 µM; in the data active = activity change below about -50%; inconclusive = mostly about -30% to -49%
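Secreted IL-1B measured by AlphaLISA bead assay after 16 h compound exposure of THP-1 cells; compounds (final up to 57.5 uM) added 1 h before LPS (250 ng/mL) and ATP (1.25 mM) stimulation; lower signal means less secretion.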
TDP1 cell noCPT – qHTS for Inhibitors of human tyrosyl-DNA phosphodiesterase 1 (TDP1): qHTS in cells in absence of CPT. AID 686978, 2013. 15% of 420,000 active. DT40 Tdp1-/- hTDP1 cells, no CPT, ATP luminescence, 48 h. Potency, µM (highest dose often 46.2 µM), inactives show at the top dose activity change, negative = growth inhibition, most hits filed as inhibitors; also: potency is read from the fitted curve at half-maximal effect; nearly all actives have a fitted effect of over 55% in size
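Chicken DT40 Tdp1-/- cells complemented with human TDP1, screened without camptothecin (DMSO vehicle only), 400 cells/well. Compounds pin-transferred, cells incubated at 37 °C for at least 48 hr. Growth read as ATP-dependent luminescence (CellTiter-Glo, 30 min at RT).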
HT1080-NT tox – qHTS for induction of synthetic lethality in tumor cells producing 2HG: qHTS for the HT-1080-NT fibrosarcoma cell line; Potency, µM (doses to about 46.1 µM), for inactives: at the highest dose activity, negative = less viability, most hits filed as cytotoxic; 1.6% of 360,000 active; HT-1080-NT fibrosarcoma viability, CellTiter-Glo ATP luminescence, 48 h;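 also: NT is the 2HG producing partner of a matched IDH1 knockdown line; potency is read from the fitted curve at half-maximal effect; 0% = DMSO-treated cells and -100% = media-only wells without cells; nearly all actives have a fitted effect of over 55% in size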
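750 cells/well, RPMI + 5% FBS; 2 h settle, compound pin-transfer, 48 h at 37 degrees C. CellTiter-Glo 10 min RT, luminescence. Normalized to DMSO and media-only wells.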
TDP1 cell CPT – qHTS for Inhibitors of human tyrosyl-DNA phosphodiesterase 1 (TDP1): qHTS in cells in presence of CPT | AID 686979, 2013 | Potency, µM (series often up to 46.2 µM), inactives show top-dose activity change, negative = growth inhibition, actives largely listed as inhibitors | chicken DT40 Tdp1-/-;hTDP1 cells + 20 nM CPT, ATP luminescence, 48 h | 12% of 420,000 active; also: potency is read from the fitted curve at half-maximal effect; nearly all actives have a fitted effect of over 55% in size
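Chicken DT40 Tdp1-/- cells complemented with human TDP1, 400 cells/well, exposed to compounds plus 20 nM camptothecin for at least 48 h at 37 C; viability read as ATP content by CellTiter-Glo luminescence.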
HT1080 IDH1KD tx – qHTS for induction of synthetic lethality in tumor cells producing 2HG: qHTS for the HT-1080-IDH1KD cell line | HT-1080 IDH1 knockdown viability, ATP luminescence, 48 h | Potency, µM (doses to about 46.1 µM), without a hit: at the highest dose activity, negative = toxicity, hits mostly cytotoxic | 2% of 360,000 active;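 also: potency is read from the fitted curve at half-maximal effect; 0% = DMSO wells and -100% = cell-free medium wells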
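Cytotoxicity counter-line: IDH1KD HT-1080, 48 h, CellTiter-Glo. Curves classed by r2, magnitude and activity.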
Starred values were filed as active, the others as inactive; ? = inconclusive; . = not tested or not shown; ! = not active in a repeat; [ ] = remark or other dose. Unless noted, calls follow the shape of the dose curve; as a rule, active = well fitted curve in the direction sought with a large enough effect; inconclusive = small, poorly fitted or top-dose-only effect, or another doubt; inactive = no such curve, though single readings can be large; an effect the other way counts as inactive or inconclusive. Unless noted, % is scaled to controls: 0 for no effect and ±100 for the full control effect.

SMILES | IL-1B inflam inh | TDP1 cell noCPT | HT1080-NT tox | TDP1 cell CPT | HT1080 IDH1KD tx
CC(=O)NC(=O)NC1OC(=O)C(Cl)=C1Cl (centres undefined) | -23.1 | ? | -8.9% | ? | -12.9%
Cc1cccc(-c2cc3nc(C)cc(NCCCN(C)C)n3n2)c1 | -100.6* | ? | ? | ? | ?
CC(=O)NCCNc1nc2cc(-c3ccc4c(ccn4C)c3)sc2c(=O)n1C | 57.5 | -8.6% | -23.8% | ? | -28.4%
Cc1ccc(C(=O)NCCSCc2ccccc2)cc1[N+](=O)[O-] | -6.5 | ? | 4.2% | ? | 24.9%
CC(C)C(=O)N1CCN(c2ccc(NC(=O)c3ccc([N+](=O)[O-])o3)cc2)CC1 | -104.0* | 11.6µM* | 11.6µM* | 2.06µM* | 7.31µM*
Cc1cc2c(cc1C)-n1nnnc1C(N1CCCC1)C(=O)N2 (centres undefined) | 3.4 | -28.7% | 11.6% | -15.9% | 8.6%
Cc1cccc(NC(=O)C2C(c3ccccc3)C2(Cl)Cl)c1 (centres undefined) | 0.5 | 13µM* | -1.9% | ? | -15.7%
Cc1ccccc1C(C(=O)NC1CCCCC1)N(C(=O)c1ccccn1)c1cccnc1 (centres undefined) | -5.8 | 1.0% | 12.2% | -0.5% | 0.4%
CCCn1ncc(CN2CCC(n3nccc3NC(=O)c3ccccc3Cl)CC2)c1C | -12.9 | 1.7% | 0.0% | 8.4% | 9.3%
CCOC(=O)c1cccc(Nc2cc(-c3ccccc3)ncn2)c1 | . | 14.6µM* | . | 14.6µM* | .
O=C1NC[C@@H](CCCCN2C[C@H](Cc3ccc(O)cc3)N(CCc3ccccc3)C(=O)C2=O)N(CCC2CCCCC2)C1=O | ? | -3.8% | 11.6% | 1.9% | 6.9%
CC(=O)N[C@H]1[C@H]([C@H](O)[C@H](O)CO)OC(C(=O)O)=C[C@@H]1N=C(N)N | . | -16.5% | . | -19.5% | .
O=C(COC(=O)c1ccccc1C(=O)c1ccc(Cl)cc1)NCc1ccccc1 | -69.1* | 18.4µM* | -11.4% | ? | 1.3%
O=C(CC(C(=O)N1CCc2ccccc21)n1ccnc1)N1CCc2ccccc2C1 (centres undefined) | 0.0 | -16.4% | -1.0% | ? | ?
Cc1ccc(-c2nc3ccccc3nc2NN)cc1 | 20.1 | -11.5% | -6.9% | -27.8% | -0.5%
Cc1ccc(S(=O)(=O)N2CCOCC2)cc1NC(=O)COC(=O)/C=C/c1ccco1 | 0.0 | ? | -1.7% | -17.4% | -5.2%
CCOC(=O)N1CCN(C(=O)c2ccccc2NC(=O)c2ccc(C(C)(C)C)cc2)CC1 | 30.9 | -25.7% | -11.0% | 5.9% | -2.1%
COc1cc(=O)n2c(c1C(=O)N(C)Cc1ccsc1)CCN(Cc1c(C)nn(C)c1Cl)CC2 | . | -5.3% | . | 5.2% | .
Cc1cccc(C(=O)OCC(=O)N(C)C(c2ccccc2)c2ccccc2)c1[N+](=O)[O-] | 21.0 | 7.31µM* | -6.9%[9.24 µM] | 11.6µM* | -3.6%
CC(C)c1cc(C(=O)N2CCCC(CCC(=O)NCc3ccccc3F)C2)n(C)n1 (centres undefined) | 21.7 | 13µM* | -7.9% | ? | -11.7%
CNc1cc(F)nc(F)n1 | -11.7 | 16.4µM* | 1.1% | 18.4µM* | -0.3%
CCn1cc(S(=O)(=O)NC(C)c2cc(OC)ccc2OC)cn1 (centres undefined) | 27.2 | 14.7% | 19.4% | 4.0% | 8.9%
CC(=O)Nc1ccc(SCC(=O)Nc2ccccc2-c2ccccc2)cc1 | 25.4 | 23.1µM* | -2.1% | ? | -9.1%
O=C(c1ccncc1)N1CCC2(CC1)CCN(c1ccccn1)CC2 | . | ? | . | -20.8% | .
CCCCCCSc1cccc(-c2nc3cc(C)ccn3c2NCc2ccccc2)c1 | -83.6*! | 13µM* | ? | 13µM* | ?
SMILES | IL-1B inflam inh | TDP1 cell noCPT | HT1080-NT tox | TDP1 cell CPT | HT1080 IDH1KD tx
Cc1cc(C)cc(N=C2NC(=O)/C(=C/c3cccs3)S2)c1 | 8.7 | 13µM* | 2.0% | ? | -0.2%
CC(C)CCCN1C(Nc2ccccc2)=NC[C@@H]1C | 6.4 | -16.4% | 4.8% | ? | 11.2%
Cc1ccc(Cn2ccc(NC(=O)c3cc(CC(C)C)on3)n2)cc1 | 11.1 | 20.6µM* | -15.9% | ? | 0.0%
OCC1OC(c2ccc(O)cc2O)C(O)C1O (centres undefined) | 69.1 | -4.4% | 20.2% | -6.3% | 6.2%
O=C(O)CCSc1nc2ccccc2c(=O)[nH]1 | 15.1 | 5.1% | 6.1% | -4.1% | 6.5%
CCOc1cccc(OCCCn2c(-c3ccc(Br)cc3)nc3ccccc3c2=O)c1 | . | -19.2% | . | -26.4% | .
Brc1ccc(-c2noc3c2-c2nc(-c4ccccc4)sc2CC3)cc1 | 14.0 | 3.7% | ? | ? | 0.0%
O=C(COC(=O)c1nc(Cl)c(Cl)c(Cl)c1Cl)NCc1ccccc1 | -88.8* | -15.7% | -25.0% | ? | ?
CC(=O)c1ccc(-n2c(SCC(=O)c3c[nH]c4ccccc34)nc3ccccc3c2=O)cc1 | ? | 11.6µM* | -22.7% | 20.6µM* | ?
CC1(C)OC(=O)C2=C(C[C@@H](CCc3ccccc3)O[C@H]2CCc2cccc(Cl)c2)O1 | 17.5 | ? | -0.6% | ? | -23.5%
CC1(C(=O)NCc2ccccn2)C=CCN1C(=O)c1ccccc1 (centres undefined) | 6.9 | 2.1% | 4.7% | 13.3% | 2.7%
Cc1cc(C)cc(OCC(=O)OCc2cc([N+](=O)[O-])cc3c2OCOC3)c1 | 11.0 | 4.1% | 0.1% | 13.6% | 7.0%
O=C(Cc1ccc(-c2ccccc2)cc1)NCc1cccnc1 | 12.3 | 6.51µM* | ? | 2.91µM* | 8.2µM*
O=C(NCCNC1CCC(c2ccccc2)CC1)c1cccs1 (centres undefined) | -72.1* | ? | ? | ? | ?
Cc1nc(NC(=O)CSc2nnc(-c3ccccc3)c(-c3ccccc3)n2)c(Cl)cc1Cl | 4.7 | 25.9µM* | -9.5% | 23.1µM* | -0.7%
CN(c1cccc(Cl)c1)S(=O)(=O)c1cccc(C(=O)Nc2ccc3c(c2)CCC3)c1 | 1.3 | 11.6µM* | -10.8% | 23.1µM* | -17.7%
COc1ccc(NCc2nnc(SCC#N)n2-c2ccccc2OC)cc1 | -7.7 | 16.4µM* | -12.5% | ? | -4.1%
CCOC(=O)N/N=C(/c1ccccc1)C1CCCCC1 | 0.0 | ? | -1.5% | -22.7% | -1.6%
Cc1ccc(S(=O)(=O)N(CC(=O)NCc2ccco2)C2CCCCC2)cc1 | 2.6 | -22.3% | 4.2% | ? | -16.4%
